# Inconclusive results are not listed. A call without a number means that no potency is given here. Activity calls are given as the source filed them. Calls follow the shape of the dose curve; as a rule, active = well fitted inhibition curve with a large enough effect in the repeat runs; inconclusive = weak or mixed curves; inactive = no such curve, though single readings can be large or run the other way.
# Biological target: Cytochrome P450 2C9 (Homo sapiens) (UniProt P11712)
# Experiment: Cytochrome P450 family 2 subfamily C member 9 (CYP2C9) small molecule antagonists: luciferase biochemical (cell-free) qHTS assay (AID 1645842); also: nearly all actives have a fitted effect of over 55% in size
# Details: P450-Glo CYP2C9 enzyme assay, luciferin luminescence; series mostly up to 57.4 µM
# Description: National Center for Advancing Translational Sciences [NCATS] Assay Overview: Cytochrome P450 (CYP) enzymes are membrane-bound hemeproteins that play a key role in metabolism of drugs and xenobiotics. Assaying the effect of chemicals on CYP isozymes is useful to minimize the adverse drug reactions and toxicities in drug development process. Chemical compounds were tested for their effect on CYP enzyme activities by using P450-Glo (TM) screening systems (Promega Corporation, Madison, WI). These systems provide a luminescent method containing proluciferin substrates and are converted to luciferin products by CYP isozymes. The luciferin products formed are detected with a luciferin detection reagent, and the amount of light produced is proportional to CYP activity. P450-Glo (TM) CYP2C9 screening system (Catalog. No. V9790) was used to detect the compounds that interfere in CYP2C9 activity.
# Assay Protocol Summary: Two ul of enzyme-substrate mix supplemented with 0.4% Bovine Serum Albumin was dispensed into medium binding white/solid 1536-well plates (Greiner Bio-One North America Inc., Monroe, NC) using a Flying Reagent Dispenser (FRD, Aurora Discovery, San Diego, CA). […] The assay plates were incubated at room temperature for 10 min. Then 2 ul of NADPH regeneration solution was added to each well of the assay plates using an FRD and incubated at 37C for 1 h. The reaction was stopped by adding 4 ul of detection reagent using an FRD and after 20 min incubation at room temperature, the luminescence signal was measured using a ViewLux plate reader (Perkin Elmer, Shelton, CT). Data were expressed as relative luminescence units.
# Potency is read from the fitted curve at half-maximal effect.
# Chain of Cytochrome P450 2C9 (Homo sapiens) (P11712 whole entry, looked up): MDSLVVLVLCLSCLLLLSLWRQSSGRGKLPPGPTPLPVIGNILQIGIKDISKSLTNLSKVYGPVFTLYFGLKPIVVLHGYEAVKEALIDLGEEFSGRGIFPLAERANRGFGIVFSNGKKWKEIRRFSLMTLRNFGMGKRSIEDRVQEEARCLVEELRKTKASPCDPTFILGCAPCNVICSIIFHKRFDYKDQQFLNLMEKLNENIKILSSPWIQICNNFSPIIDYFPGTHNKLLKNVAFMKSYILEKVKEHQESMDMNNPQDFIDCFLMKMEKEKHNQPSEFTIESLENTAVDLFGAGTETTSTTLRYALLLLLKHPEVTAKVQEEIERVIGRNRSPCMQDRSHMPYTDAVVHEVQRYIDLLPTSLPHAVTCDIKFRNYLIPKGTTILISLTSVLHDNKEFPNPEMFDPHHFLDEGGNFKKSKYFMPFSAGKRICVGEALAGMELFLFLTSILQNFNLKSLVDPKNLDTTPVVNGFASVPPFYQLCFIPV
row,SMILES,Potency
1,CN1CCN(N)CC1,inactive
2,NC(=O)C1(N2CCCCC2)CCN(CCCN2c3ccccc3CCc3ccc(Cl)cc32)CC1,4.9 µM (active)
3,O=[N+]([O-])c1ccc(O)c2ncccc12,inactive
4,O=C(CCCl)NCc1ccccc1,inactive
5,CC(=O)N(CC(O)CO)c1c(I)c(C(=O)NCCO)c(I)c(C(=O)NCC(O)CO)c1I (stereo not given),inactive
6,C[C@@H]1CCC[C@H](C)N1CCCC(O)(c1ccccc1)c1ccccn1 (stereo not given in full),inactive
7,Nc1ccc(C(=O)OCC(O)CO)cc1 (stereo not given),inactive
8,O=C1Nc2cc(Cl)ccc2Oc2ccccc21,inactive
9,CN(C)CCOC(c1ccccc1)c1ccc(Br)cc1 (stereo not given),inactive
10,CC(=O)Nc1c(I)c(NC(C)=O)c(I)c(C(=O)O)c1I,inactive
11,CN(C)CCN(Cc1ccsc1)c1ccccn1,inactive
12,CC1CCCCN1CCCOC(=O)c1ccc(OC2CCCCC2)cc1 (stereo not given),inactive
13,CCOC(=O)[C@H](CCc1ccccc1)N[C@@H](C)C(=O)N(CC(=O)O)C1Cc2ccccc2C1,19.5 µM (active)
14,N#Cc1cc(NC(=O)C(=O)O)c(Cl)c(NC(=O)C(=O)O)c1,inactive
15,CCCCCN(CCCOC)C(=O)C(CCC(=O)O)NC(=O)c1ccc(Cl)c(Cl)c1 (stereo not given),19.5 µM (active)
16,O=C(CS(=O)Cc1ccco1)NC/C=C\COc1cc(CN2CCCCC2)ccn1 (stereo not given),inactive
17,Cc1c(F)cc2c(=O)c(C(=O)O)cn3c2c1CCC3C (stereo not given),inactive
18,COc1ccc(CCC(C)=O)cc1,inactive
19,CC(C)(C)CC(=O)OCC(=O)[C@@]1(O)CC[C@H]2[C@@H]3CCC4=CC(=O)C=C[C@]4(C)[C@H]3[C@@H](O)C[C@@]21C,11 µM (active)
20,Cc1onc(-c2ccccc2)c1C(=O)Cl,inactive

row,SMILES,Potency
1,CO[C@@]1(NC(=O)CSC[C@@H](N)C(=O)O)C(=O)N2C(C(=O)O)=C(CSc3nnnn3C)CS[C@@H]21,inactive
2,Nc1ccc([N+](=O)[O-])c(C(F)(F)F)c1,inactive
3,CC(=O)N(CC(=O)N(C)C)c1ccccc1,inactive
4,c1ccc2occc2c1,inactive
5,CC(C)Cc1ccc(C(C)C(=O)OCc2ccccn2)cc1 (stereo not given),9.77 µM (active)
6,Nc1ccc(O)cc1,15.5 µM (active)
7,C[N+](C)(CCOc1ccccc1)Cc1cccs1,inactive
8,CC(C)OP(=O)(CP(=O)(OC(C)C)OC(C)C)OC(C)C,inactive
9,Oc1ccccc1,inactive
10,CC(C)C(=O)OCc1cccc(OC(=O)[C@@H]2N3C(=O)[C@@H](NC(=O)Cc4ccccc4)[C@H]3SC2(C)C)c1,24.5 µM (active)
11,CCCCCCn1c(=O)c2c(ncn2C)n(C)c1=O,inactive
12,Cc1oc(=O)oc1COC(=O)[C@@H]1N2C(=O)[C@@H](NC(=O)[C@H](N)c3ccccc3)[C@H]2SC1(C)C,inactive
13,NC(=O)NS(=O)(=O)c1ccc(Cl)cc1,inactive
14,CCN1CCCC1CN (stereo not given),inactive
15,O=C(CCC1CCN(Cc2ccccc2)CC1)c1ccc2c(c1)NCCCC2,inactive
16,CCC(C(=O)NC(=O)NC(C)=O)c1ccccc1 (stereo not given),inactive
17,CCCCCCCC(=O)[O-].CCCCCCCC(=O)[O-].[Zn+2],inactive
18,COc1ccc2cc(C=O)ccc2c1,12.3 µM (active)
19,CC1CC(=O)NN=C1c1ccc(NCC(C)(C)NCC(O)COc2cc(Cl)ccc2C#N)cc1 (stereo not given),0.977 µM (active)
20,O=C1NC(c2ccccc2)(c2ccccc2)C(=O)N1COP(=O)(O)O,inactive
